Rce1 inhib = blocks yeast Ras-converting enzyme. calls only. AID 2563. 0.27% of 290,000 active. yeast membranes, quenched prenylated peptide cleavage fluorescence. Q03530;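 active means fall in fluorescence gain of 50% or more versus controls, with final raw signal at or below 3038400; inconclusive means same 50% fall but final raw signal above 3038400; inactive means fall in fluorescence gain under 50%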;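 further: plate controls were neutral control wells for no effect and wells lacking membranes for full effect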
Target sequence (Q03530 whole entry, looked up): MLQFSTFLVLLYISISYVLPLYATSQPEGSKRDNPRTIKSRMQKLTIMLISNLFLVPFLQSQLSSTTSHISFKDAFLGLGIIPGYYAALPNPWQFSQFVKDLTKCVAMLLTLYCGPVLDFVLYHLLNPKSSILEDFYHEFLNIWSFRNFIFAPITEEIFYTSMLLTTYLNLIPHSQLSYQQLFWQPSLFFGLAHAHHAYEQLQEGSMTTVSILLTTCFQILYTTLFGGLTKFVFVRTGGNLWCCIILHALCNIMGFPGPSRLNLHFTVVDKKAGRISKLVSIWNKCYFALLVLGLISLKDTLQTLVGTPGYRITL
HIF act = HIF pathway transcriptional activation | activation, % at 7.5 µM (by protocol) | U2OS HRE-luciferase reporter, luminescence; normalized: DMSO 0%, desferrioxamine 100% | 0.32% of 300,000 active;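 active means mean activation of at least 10% of the iron chelator positive control signal, with at least half of replicates also reaching 10%; inconclusive means mean and replicate majority disagree about reaching 10%; inactive means mean and most replicates under 10%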
C2C12 statin = protects C2C12 myotubes from simvastatin toxicity; AID 602340; rescue of ATP level, % at 7.49 µM; ATP luminescence, 48 h; scaled: DMSO 0, geranylgeraniol control 100; 0.78% of 330,000 active;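 active means mean ATP rescue above about 67%, or every replicate alone reaching that limit, limit read from the data, passing the limit was not always enough; inconclusive means no clear call, values can overlap the other calls; inactive means mean under the limit and some replicate under it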;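 further: myotubes were challenged with 10 µM simvastatin during compound exposure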
AI-2 QS modul = modulates the Vibrio harveyi AI-2 quorum sensing system | Vibrio harveyi JMH597 AI-2 luminescence/OD600 ratio, 9 h; stronger effect = lower value; strain lacks LuxN and CqsS sensors; 0 = neutral-control median | activity change, % at 7.5 µM | AID 2094 | 0.4% of 300,000 active; in the data active means activity change below about -75%, passing the limit was not always enough; inconclusive means no clear call, values can overlap the other calls;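 further: luminescence divided by OD600 gain over 9 h not by final OD600 alone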
PGC1a acetyl inh = lowers PGC1a acetylation signal in U2OS cells; AlphaScreen anti-acetyl-lysine; with virally co-expressed GCN5 acetyltransferase; inhibition, % at 15.6 µM; 0.17% of 350,000 active;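 active means every replicate shows inhibition of at least 40%; inconclusive means mean inhibition at least 40% but some replicate below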;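 further: 0% = neutral control wells and 100% = positive control wells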
The depositor's hits bear a star; i = inactive; ? = inconclusive; · = not tested or not shown; + = active, no number. This is a sample that favours compounds with a hit; in the whole collection about 1.3% have one here.

SMILES	Rce1 inhib	HIF act	C2C12 statin	AI-2 QS modul	PGC1a acetyl inh
C[C@@H]1CN([C@@H](C)CO)S(=O)(=O)c2ccc(C3=CCCC3)cc2O[C@H]1CN(C)C(=O)c1cnccn1	·	·	-6.3	·	-1.0
CCC(=O)Nc1ccc2c(c1)C(=O)N(C)[C@@H]1CC[C@@H](CC(=O)N3CCCCC3)O[C@H]1CO2	·	·	-4.4	·	-1.4
COc1ccc(C(=O)Nc2ccccc2C(=O)N2CCCCCC2)cc1	i	-0.3	8.1	16.4	-3.7
COc1ccc2nc(C)cc(SCC(=O)N/N=C/c3ccc(O)cc3O)c2c1	i	21.8*	·	46.7	·
COc1ccc(S(=O)(=O)N=Nc2c(O)[nH]c3ccccc23)cc1	i	-0.1	·	4.2	·
O=[N+]([O-])c1cccc(C(=Nc2ccccc2Cl)NO)c1	i	-0.1	7.8	-90.9*	11.1
COc1ccc(C)c2sc(NC(=O)C3=COCCO3)nc12	+	2.0	2.9	32.4	-3.3
CCOC(=O)C1=C(C)NC(=O)NC1C1CC=CCC1 (configuration not stated)	i	-0.7	17.1	25.6	-5.9
COCCNC(=O)c1ccc(CS(=O)(=O)c2cccc(C(F)(F)F)c2)o1	i	0.7	-2.4	1.9	4.5
Cc1n[nH]c(C)c1S(=O)(=O)N1CCN(c2ccccn2)CC1	i	-0.1	77.6*	13.4	2.5
Cc1ccc(NC(=O)Nc2cc(Cl)ccc2C2COC(=O)C2=N)cc1 (configuration not stated)	i	0.1	·	9.9	1.8
Cc1ccc(-c2cc(C(F)F)n3ncc(C(=O)Nc4c(C)nn(Cc5ccccc5Cl)c4C)c3n2)cc1	i	-32.3	79.8*	18.1	-5.9
O=C(c1ccccc1)N1CC(=O)N2[C@@H](CO)[C@H](c3ccc(C#Cc4ccccc4)cc3)[C@@H]2C1	·	·	·	·	-3.2
COc1ccc(S(=O)(=O)NCCC(=O)NCc2ccccc2)cc1	i	-0.4	126.2*	11.2	0.6
C[C@H](CO)N1C[C@H](C)[C@@H](CN(C)C(=O)C2CCC2)Oc2cc(Br)ccc2S1(=O)=O	·	·	36.1	·	-1.8
Cn1cnnc1SCC(=O)Nc1ccc(Br)cc1F	i	0.3	70.8*	22.9	0.6
CO[C@H]1CN(C)C(=O)c2cc(NC(=O)c3ccc4c(c3)OCO4)ccc2OC[C@H](C)NC[C@@H]1C	·	·	3.6	·	2.8
O=C(Cn1cnc2ccccc2c1=O)Nc1nc2ccccc2s1	i	0.1	·	-23.5	-12.9
COc1ccc(NC(=O)N(C)C[C@@H]2Oc3c(NS(=O)(=O)c4ccc(F)cc4)cccc3C(=O)N([C@@H](C)CO)C[C@H]2C)cc1	·	·	14.4	·	0.2
Cc1ccc(/C=C/C(=O)NCc2cccs2)cc1	i	1.8	-37.1	-74.8	·
C[C@@H]1CN([C@@H](C)CO)C(=O)c2cccc(NS(=O)(=O)c3ccc(Cl)cc3)c2O[C@H]1CN(C)Cc1ccc(Cl)c(Cl)c1	·	·	3.5	·	-8.6
Cc1ccc(-c2ccc3c(c2)O[C@H](CN(C)C(=O)Nc2ccc(F)cc2)[C@H](C)CN([C@@H](C)CO)S3(=O)=O)cc1	·	·	-10.5	·	5.2
COc1ccc(C2c3c(ncn(CCCO)c3=N)Oc3ccc4ccccc4c32)cc1 (configuration not stated)	+	-1.0	16.2	11.9	-29.9
O=C(c1sc2cc([N+](=O)[O-])ccc2c1Cl)N1CCCCC1	i	0.3	1.4	20.6	9.6
CC(=O)N1[C@@H](CO)[C@@H](c2ccccc2)C12CN(C(=O)c1cnccn1)C2	·	·	·	·	18.0
SMILES	Rce1 inhib	HIF act	C2C12 statin	AI-2 QS modul	PGC1a acetyl inh
O=C(CCCCCn1c(=O)[nH]c2ccsc2c1=O)NCc1ccc(F)cc1	i	-0.4	120.2*	8.8	9.0
CC1CCN(C(=O)/C=C/c2ccc(C(C)(C)C)cc2)CC1	i	1.2	·	-89.3*	·
CCC(=O)NC(c1cccs1)c1cc(Cl)c2cccnc2c1O (configuration not stated)	i	31.1*	·	30.1	-34.6
COCCn1c(-c2ccccc2F)n[nH]c1=S	i	-0.4	137.2*	11.3	-0.5
CCc1nnc(N/N=C/c2c(Cl)cccc2Cl)n1N	i	0.9	-38.0	-0.9	63.9*
COc1ccc(C2CC(=O)c3cnc(NC(=O)c4ccccc4)nc3C2)c(OC)c1 (configuration not stated)	i	1.8	7.2	16.7	-6.5
CN(C)c1ccnc2sc(C(N)=O)c(N)c12	i	0.1	34.3	5.4	47.8*
COC(=O)c1c(CC[C@@H](CO)NC(=O)N[C@H](Cc2ccccc2)Cn2cc(-c3ccccn3)nn2)oc(C(C)=O)c1C(=O)OC	·	·	·	·	-1.3
O=C(OCC(=O)N1CCOCC1)c1ccc(Cl)cc1[N+](=O)[O-]	i	-0.2	-1.7	-79.0*	8.7
O=c1c2ccccc2nc(COc2ccccc2)n1/N=C/c1ccc(O)cc1O	i	60.6*	·	56.3	·
COCCOc1cc(-n2cccc2)c(Cl)cc1Cl	·	-0.4	11.0	23.1	-9.4
Cc1ccc(S(=O)(=O)N(C)C[C@@H]2Oc3c(NC(=O)CCCCCC(=O)Nc4ccccc4N)cccc3C(=O)N([C@H](C)CO)C[C@@H]2C)cc1	·	·	·	·	0.1
COC(=O)[C@@]12CCCCN1[C@H](c1ccc(-c3cccc(Cl)c3)c(OC)c1)[C@@H]1C(=O)N(C)C(=O)[C@@H]12	i	-2.3	137.2*	9.7	-0.2
CCn1c(CSc2nc(C)cc(C)n2)nnc1SCC(=O)Nc1nc(-c2ccccc2)cs1	i	0.0	117.2*	6.9	3.4
CSc1nsc(/C=C/Nc2ccc(Cl)cc2)c1C#N	i	0.2	124.7*	20.0	4.5
O=C(NCC1CCCO1)c1ccccc1 (configuration not stated)	i	0.8	27.9	31.6	5.8
COc1ccc(S(=O)(=O)N2CCN(Cc3ccc(Cl)cc3)CC2)cc1	·	-0.9	4.1	17.7	·
COc1ccc(NC(=O)N(C)C[C@H]2Oc3ccc(NS(=O)(=O)c4ccc(F)cc4)cc3CC(=O)N([C@@H](C)CO)C[C@H]2C)cc1	·	·	33.8	·	1.1
CC1(C)CC(=O)C2=C(C1)NC1=C(C(=O)c3ccccc31)C2c1ccccc1 (configuration not stated)	i	0.0	·	17.4	·
Cc1ccc(/C=N/NC(=O)c2nnn(-c3nonc3N)c2CSc2ccccc2)cc1	i	-0.3	·	-3.8	·
COc1cccc(C(C(=O)NC(C)(C)C)N(C(=O)CCC(=O)Nc2cc(C)on2)C(C)(C)C)c1OC (configuration not stated)	i	0.3	66.6*	-0.7	-18.6
Cc1c(C(=O)Oc2cccc3ccccc23)cnn1-c1ccccc1	i	1.5	100.1*	-10.9	-10.8
